Records with an inconclusive call do not appear. Active and inactive are the calls of the source. The call rests on the fitted dose curve; in most records, active means well fitted curve in the direction sought with a large enough effect; inconclusive means small, poorly fitted or top-dose-only effect, or another doubt; inactive means no such curve, though single readings can be large; an effect the other way counts as inactive or inconclusive. Numbered stars: 1 amine (or outer) side, 2 acyl side, 3 side chain; on linkers, the order of the positions; unused ones are H or OH. Bridge positions count the residues as written; N and C are the ends. Square brackets hold non-standard residues; d marks the D form. Peptide text beside a SMILES is read from it. I, II: the chains in the order shown. Actinocin(9to1) = Cc1c2oc3c(C)ccc(C(=O)[*:1])c3nc-2c(C(=O)[*:2])c(N)c1=O; NMeV = CN[C@H](C(=O)O)C(C)C; Sar = CNCC(=O)O
Assays:
[1] = qHTS of pediatric cancer cell lines to identify multiple opportunities for drug repurposing: Primary screen for TC32 cells (AID 1347089); further: nearly all actives have a fitted effect of over 60% in size; further: potency means the concentration at half of the fitted maximal effect
Summary of the method: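 Luminescent ATP read-out (CellTiter-Glo) of metabolically active TC32 cells after 48 h exposure. Concentration-response curves came from 11-point (MIPE, 0.78 nM–46 µM) or 8-point (NPC, 0.59 nM–46 µM) primary titrations; follow-up used 11 points.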

[2] = qHTS of pediatric cancer cell lines to identify multiple opportunities for drug repurposing: Primary screen for DAOY cells (AID 1347090); further: nearly all actives have a fitted effect of over 55% in size; further: potency means the concentration at half of the fitted maximal effect
Summary of the method: (§1)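 Eight- or eleven-point concentration series, 48 h treatment at 37 degrees C in growth media; readout CellTiter-Glo luminescence. Potency and efficacy were taken from the concentration-response curves.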

[3] = qHTS of pediatric cancer cell lines to identify multiple opportunities for drug repurposing: Primary screen for SJ-GBM2 cells (AID 1347091)
Summary of the method: as §1

[4] = qHTS of pediatric cancer cell lines to identify multiple opportunities for drug repurposing: Primary screen for Rh18 cells (AID 1347102); further: nearly all actives have a fitted effect of over 65% in size; further: potency means the concentration at half of the fitted maximal effect
Summary of the method: (§2)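 Cells (500-1,000/well) in growth media were settled 5 h at 37 degrees C, then given compounds for 48 h. Viability was read as CellTiter-Glo luminescence. Primary runs used MIPE at 11 points (0.78 nM-46 µM) and NPC at 8 points (0.59 nM-46 µM); follow-ups used 11 points.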

[5] = qHTS of pediatric cancer cell lines to identify multiple opportunities for drug repurposing: Primary screen for OHS-50 cells (AID 1347103); further: nearly all actives have a fitted effect of over 40% in size; further: potency means the concentration at half of the fitted maximal effect
Summary of the method: (§3)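 Cells (500-1,000/well) rested 5 h, then received compounds for 48 h; metabolically active cells were measured by CellTiter-Glo luminescence. Final concentrations spanned up to 46 µM (MIPE, 11-point) or 0.59 nM-46 µM (NPC, 8-point) in primary screens, 11-point in follow-ups.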

[6] = qHTS of pediatric cancer cell lines to identify multiple opportunities for drug repurposing: Primary screen for MG 63 (6-TG R) cells (AID 1347105); further: nearly all actives have a fitted effect of over 50% in size; further: potency means the concentration at half of the fitted maximal effect
Summary of the method: (§4)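 Phenotypic viability qHTS, 48 h compound exposure, CellTiter-Glo luminescence read-out; multi-concentration dosing so that potency and efficacy derive directly from the primary screen's curves.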

[7] = qHTS of pediatric cancer cell lines to identify multiple opportunities for drug repurposing: Primary screen for A673 cells (AID 1347092); further: nearly all actives have a fitted effect of over 45% in size; further: potency means the concentration at half of the fitted maximal effect
Summary of the method: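 Cell viability of A673 measured by CellTiter-Glo ATP luminescence after 48 hours compound exposure. Dilution series spanned 0.78 nM to 46 µM (MIPE, 11-point) or 0.59 nM to 46 µM (NPC, 8-point); bortezomib 2.3 uM positive control.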

[8] = qHTS of pediatric cancer cell lines to identify multiple opportunities for drug repurposing: Primary screen for SK-N-MC cells (AID 1347093); further: potency means the concentration at half of the fitted maximal effect
Summary of the method: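 Metabolically active cells were quantified by ATP-dependent luminescence (CellTiter-Glo, 15 min at room temperature) following 48 h treatment. Cells had been plated at 500-1,000 per well and settled for 5 h beforehand.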

[9] = qHTS of pediatric cancer cell lines to identify multiple opportunities for drug repurposing: Primary screen for BT-37 cells (AID 1347094); further: potency means the concentration at half of the fitted maximal effect
Summary of the method: as §4

[10] = qHTS of pediatric cancer cell lines to identify multiple opportunities for drug repurposing: Primary screen for NB-EBc1 cells (AID 1347095); further: potency means the concentration at half of the fitted maximal effect
Summary of the method: as §4

[11] = qHTS of pediatric cancer cell lines to identify multiple opportunities for drug repurposing: Primary screen for U-2 OS cells (AID 1347096); further: nearly all actives have a fitted effect of over 50% in size; further: potency means the concentration at half of the fitted maximal effect
Summary of the method: as §2

[12] = qHTS of pediatric cancer cell lines to identify multiple opportunities for drug repurposing: Primary screen for SK-N-SH cells (AID 1347098); further: nearly all actives have a fitted effect of over 65% in size; further: potency means the concentration at half of the fitted maximal effect
Summary of the method: as §3

[13] = qHTS of pediatric cancer cell lines to identify multiple opportunities for drug repurposing: Primary screen for LAN-5 cells (AID 1347100)
Summary of the method: as §2

[14] = qHTS of pediatric cancer cell lines to identify multiple opportunities for drug repurposing: Primary screen for RD cells (AID 1347104); further: nearly all actives have a fitted effect of over 55% in size; further: potency means the concentration at half of the fitted maximal effect
Summary of the method: as §4

[15] = qHTS of pediatric cancer cell lines to identify multiple opportunities for drug repurposing: Primary screen for NB1643 cells (AID 1347099); further: nearly all actives have a fitted effect of over 50% in size; further: potency means the concentration at half of the fitted maximal effect
Summary of the method: as §4

[16] = qHTS of pediatric cancer cell lines to identify multiple opportunities for drug repurposing: Primary screen for BT-12 cells (AID 1347101); further: nearly all actives have a fitted effect of over 25% in size; further: potency means the concentration at half of the fitted maximal effect
Summary of the method: as §3

[17] = qHTS of pediatric cancer cell lines to identify multiple opportunities for drug repurposing: Primary screen for Saos-2 cells (AID 1347097); further: nearly all actives have a fitted effect of over 40% in size; further: potency means the concentration at half of the fitted maximal effect
Summary of the method: as §4

Measured: Potency

C=C1C(=C/C=C2\CCC[C@]3(C)[C@@H]([C@H](C)/C=C/[C@@H](O)C4CC4)CC[C@@H]23)C[C@@H](O)C[C@@H]1O
active: [5] 30900 nM
inactive: [1] | [2] | [3] | [4] | [6]

Cc1c2oc3c(C)ccc(C(=O)N[C@@H]4C(=O)N[C@H](C(C)C)C(=O)N5CCC[C@H]5C(=O)N(C)CC(=O)N(C)[C@@H](C(C)C)C(=O)O[C@@H]4C)c3nc-2c(C(=O)N[C@@H]2C(=O)N[C@H](C(C)C)C(=O)N3CCC[C@H]3C(=O)N(C)CC(=O)N(C)[C@@H](C(C)C)C(=O)O[C@@H]2C)c(N)c1=O (I: T[dV]P[Sar][NMeV] / II: T[dV]P[Sar][NMeV]; ester I:1-I:C, II:1-II:C; linker I:N-II:N via Actinocin(9to1))
inactive: [10] | [13]
active: [1] 14.9 nM | [2] 21.1 nM | [7] 4.2 nM | [8] 2.7 nM | [9] 2.8 nM | [11] 42.2 nM | [12] 3.4 nM | [5] 34.7 nM | [14] 13.3 nM | [6] 33.5 nM

CCCCN1CCCC1C(=O)Nc1c(C)cc(C)cc1C (centres undefined)
not listed: [3] | [5] | [6] | [17]
inactive: all other assays above

CCN1CCC[C@H]1CNC(=O)c1c(OC)ccc(Br)c1OC
not listed: [3]
inactive: all other assays above

CC(C)(Oc1ccc(Cl)cc1)C(=O)O
not listed: [3] | [17]
inactive: all other assays above

C[C@H](O)C(=O)Nc1c(I)c(C(=O)NC(CO)CO)c(I)c(C(=O)NC(CO)CO)c1I
not listed: [3]
inactive: all other assays above

Cc1c(C)n(CCN(C)C)c2ccc(C(=O)OCCN(C)C)cc12
not listed: [7] | [8] | [12] | [16]
inactive: all other assays above

CN(C)CC/C=C1/c2ccccc2COc2ccc(CC(=O)O)cc21
not listed: [3] | [17]
inactive: all other assays above

C[C@]12C=CC(=O)C=C1CC[C@@H]1[C@@H]2[C@@H](O)C[C@@]2(C)[C@H]1CC[C@]2(O)C(=O)CO
not listed: [3] | [14] | [17]
inactive: all other assays above

C[C@@H]1C[C@H]2[C@@H]3CCC4=CC(=O)C=C[C@]4(C)[C@@]3(F)[C@@H](O)C[C@]2(C)[C@H]1C(=O)CO
not listed: [3] | [5] | [16]
inactive: all other assays above

COc1cccc2c1C(=O)c1c(O)c3c(c(O)c1C2=O)C[C@@](O)(C(C)=O)C[C@@H]3O[C@H]1C[C@H](N)[C@H](O)[C@H](C)O1
active: [1] 236 nM | [2] 1060 nM | [7] 266 nM | [8] 84.1 nM | [9] 110 nM | [10] 53.1 nM | [11] 6680 nM | [17] 266 nM | [12] 386 nM | [15] 133 nM | [16] 550 nM | [4] 473 nM | [5] 347 nM | [6] 4220 nM

CCOC(=O)COc1ccc2c(C)c(CCN(CC)CC)c(=O)oc2c1Cl
not listed: [3] | [6]
inactive: all other assays above

Cc1cc2c(cc1CC(=O)c1sccc1S(=O)(=O)Nc1onc(C)c1Cl)OCO2
not listed: [3]
inactive: all other assays above

COc1cc2c(cc1OC)C(=O)C(CC1CCN(Cc3ccccc3)CC1)C2 (centres undefined)
inactive: [1] | [2] | [7] | [8] | [9] | [10] | [11] | [4] | [14]

Cc1ccc(C(=O)C(C)CN2CCCCC2)cc1 (centres undefined)
not listed: [3]
inactive: all other assays above

CCN(CC)CCNC(=O)COc1ccc(Cl)cc1
not listed: [3] | [6]
inactive: all other assays above

— PubChem BioAssay (NCATS)
